Test results taken from PubChem BioAssay AID720555 (National Center for Advancing Translational Sciences (NCATS), 2013).
Where “and” joins values, the source holds several entries; their conditions need not be identical. Equal values may be shown once. Records with an inconclusive call do not appear. Calls of active or inactive are those of the source. Calls come from the whole dose curve; as a rule, active = well fitted inhibition curve with a large enough effect; inconclusive = small, poorly fitted or top-dose-only effect; inactive = no such curve, though single readings can be large or run the other way.

The compounds below were run against RecQ-like DNA helicase BLM (Homo sapiens) (UniProt P54132) (assay: qHTS for Inhibitors of Bloom's syndrome helicase (BLM): Helicase DNA unwinding fluorescent orthogonal confirmatory assay for SAR). Settings: fluorescence, orthogonal confirmation; series mostly up to 55.6 µM; activity change, negative = inhibition: at the top concentration.
Description: Human RecQ DNA helicases participate in maintenance of genome stability and DNA repair. While other types of helicases have been explored as targets for drug development, members of the RecQ family have remained less well characterized. Mutations of the Bloom helicase gene have been associated with the rare human genetic disease called Bloom syndrome. […] Moreover, identified inhibitors can be used in cells and animal models to examine the consequences of inhibition on the survival of cancer cells where it has been shown that BLM plays an important role.
A fluorescence-based, biochemical assay in 1536 well format was developed to evaluate inhibition of BLM DNA unwinding activity. This assay was used to screen the MLPCN library. The resulting compounds were subjected to orthogonal and secondary biochemical assays to triage the initial hits, to classify compounds based on mode of action and to derive structure activity relationships (SARs) of candidate effectors. The data herein is the result of the Helicase DNA unwinding fluorescent orthogonal confirmatory assay. This fluorescent-based assay employs a purified BLM enzyme and utilizes gel electrophoresis to monitor the helicase-mediated unwinding of a fluorescently-labeled DNA substrate. For this assay decrease in the single-stranded DNA product band on the gel = inhibition of the BLM helicase activity. Inhibition is the desired outcome for this assay.
NIH Chemical Genomics Center [NCGC]
NIH Molecular Libraries Probe Centers Network [MLPCN]
Assay Submitter (PI): Opher Gileadi, Structural Genomics Consortium, University of Oxford, UK
Unwinding assay for the BLM helicase was carried out in a reaction buffer containing 50 mM Tris-HCl pH 7.5, 50mM NaCl, 2mM MgCl2, 2mM ATP, 1mM DTT, and 0.1 mg/ml BSA. Optimal substrate and enzyme concentrations as well as reaction times were determined experimentally. All reactions were performed at room temperature and terminated by the addition of loading buffer containing 20mM EDTA and 2.5% bromophenol blue. Reaction products were then separated on 15% non-denaturing polyacrylamide gels in 1x TAE, and the DNA was visualized using the Bio-Rad ChemiDocTM XRS Gel Imager. Substrate and product bands were quantified using ImageJ. The data was normalized against no-inhibitor and no-enzyme controls.

Chain of RecQ-like DNA helicase BLM (Homo sapiens) (P54132 whole entry, looked up): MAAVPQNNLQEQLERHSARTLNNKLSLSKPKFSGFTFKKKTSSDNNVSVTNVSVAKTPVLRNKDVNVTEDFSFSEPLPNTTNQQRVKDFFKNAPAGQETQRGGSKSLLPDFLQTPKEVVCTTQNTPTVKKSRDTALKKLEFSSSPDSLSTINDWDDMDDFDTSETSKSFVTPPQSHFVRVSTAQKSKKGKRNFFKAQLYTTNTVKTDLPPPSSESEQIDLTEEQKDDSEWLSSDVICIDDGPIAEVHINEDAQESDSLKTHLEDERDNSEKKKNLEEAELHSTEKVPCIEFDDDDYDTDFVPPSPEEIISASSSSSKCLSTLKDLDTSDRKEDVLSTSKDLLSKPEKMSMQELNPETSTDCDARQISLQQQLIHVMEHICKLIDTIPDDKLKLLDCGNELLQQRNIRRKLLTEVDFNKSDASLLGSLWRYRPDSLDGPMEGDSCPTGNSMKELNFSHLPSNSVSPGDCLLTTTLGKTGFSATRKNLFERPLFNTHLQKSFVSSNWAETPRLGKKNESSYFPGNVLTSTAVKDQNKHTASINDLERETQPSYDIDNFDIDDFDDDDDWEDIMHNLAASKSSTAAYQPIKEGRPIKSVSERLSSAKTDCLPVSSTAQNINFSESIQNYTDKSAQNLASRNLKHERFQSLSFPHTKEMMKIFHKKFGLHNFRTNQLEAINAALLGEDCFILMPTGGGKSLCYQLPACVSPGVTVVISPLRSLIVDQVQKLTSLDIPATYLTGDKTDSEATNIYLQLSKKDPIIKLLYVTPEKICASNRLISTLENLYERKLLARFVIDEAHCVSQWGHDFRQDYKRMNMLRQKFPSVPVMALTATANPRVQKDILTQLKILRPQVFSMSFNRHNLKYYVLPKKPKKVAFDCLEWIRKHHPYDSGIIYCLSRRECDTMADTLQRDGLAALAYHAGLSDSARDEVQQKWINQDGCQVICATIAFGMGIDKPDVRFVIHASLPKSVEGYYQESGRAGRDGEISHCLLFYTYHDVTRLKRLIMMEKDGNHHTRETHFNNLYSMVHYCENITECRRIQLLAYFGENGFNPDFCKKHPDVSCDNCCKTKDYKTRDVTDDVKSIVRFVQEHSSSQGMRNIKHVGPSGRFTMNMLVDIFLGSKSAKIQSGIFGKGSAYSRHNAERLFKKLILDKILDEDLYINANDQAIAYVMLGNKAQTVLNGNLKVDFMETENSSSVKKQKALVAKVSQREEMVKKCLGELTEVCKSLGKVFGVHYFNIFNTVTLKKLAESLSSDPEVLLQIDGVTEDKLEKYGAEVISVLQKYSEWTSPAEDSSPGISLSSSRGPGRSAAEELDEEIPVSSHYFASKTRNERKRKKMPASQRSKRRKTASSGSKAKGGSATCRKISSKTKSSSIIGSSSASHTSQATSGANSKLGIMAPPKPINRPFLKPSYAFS

| SMILES | activity change, negative = inhibition | Potency |
| --- | --- | --- |
| Cc1cc(NC(=O)Nc2nnc(C3CCCCC3)s2)ccc1Cl | 8.63% (inactive) | – |
| N/C(=N\c1nnc(-c2ccncc2)s1)Nc1ccc(Cl)c(Cl)c1 | – | 14.1 µM (active) |
| Cc1cc(NC(=O)Nc2nnc(C3CCCCC3)s2)ccc1Br | -10.8% (inactive) | – |
| O=C(Nc1ccc(Cl)c(Cl)c1)Nc1nnc(N2CCNCC2)s1 | 10.7% (inactive) | – |
| O=C(Nc1ccc2ccccc2c1)Nc1nnc(C2CCCCC2)s1 | 10.8% (inactive) | – |
| Cc1cc(NC(=O)Nc2nnc(-c3ccncc3)s2)ccc1Cl | – | 7.94 µM (active) |
| S=C(Nc1ccc(Cl)c(Cl)c1)Nc1nnc(-c2ccncc2)s1 | – | 3.98 µM (active) |
| CN(C(=O)Nc1ccc2ccccc2c1)c1nnc(-c2ccncc2)s1 | -4.83% (inactive) | – |
| Cc1cc(NC(=O)Nc2nnc(-c3cccnc3)s2)ccc1Cl | – | 7.94 µM (active) and 3.98 µM (active) |
| N#Cc1cccc(NC(=O)Nc2nnc(-c3ccncc3)s2)c1 | – | 8.91 µM (active) |
| N#Cc1cc(NC(=O)Nc2nnc(-c3ccncc3)s2)ccc1Br | – | 0.501 µM (active) |
| O=C(Nc1ccc(-c2cn[nH]c2)c(C(F)(F)F)c1)Nc1nnc(-c2ccncc2)s1 | – | 15.8 µM (active) |
| Cc1cc(NC(=O)Nc2nnc(-c3ccncc3)s2)ccc1-c1cn[nH]c1 | – | 11.2 µM (active) |
| Cc1cc(NC(=O)Nc2nnc(-c3cccnc3)s2)ccc1F | – | 25.1 µM (active) |
| N#Cc1ccc(NC(=O)Nc2nnc(-c3ccncc3)s2)c(Cl)c1 | – | 11.2 µM (active) |
| O=C(Nc1ccc2sccc2c1)Nc1nnc(-c2ccncc2)s1 | – | 10 µM (active) |
| O=C(Nc1ccc(Br)cc1)Nc1nnc(-c2ccncc2)s1 | – | 12.6 µM (active) |
| N#Cc1cc(NC(=O)Nc2nnc(-c3ccncc3)s2)ccc1Cl | – | 0.398 µM (active) |
| O=C(Nc1ccc(Cl)c(C(F)(F)F)c1)Nc1nnc(-c2cccnc2)s1 | – | 3.16 µM (active) |
| CC(C)(C)NC(=O)Nc1nnc(-c2ccncc2)s1 | 5.44% (inactive) | – |

| SMILES | activity change, negative = inhibition | Potency |
| --- | --- | --- |
| O=C(Nc1ccc(Cl)c(C(F)(F)F)c1)Nc1cccc(-c2ccncc2)n1 | – | 20 µM (active) |
| Cc1cc(NC(=O)Nc2nnc(-c3ccncc3)s2)ccc1Br | – | 12.6 µM (active) |
| O=C(Nc1ccc(N2CCOCC2)c(F)c1)Nc1nnc(-c2ccncc2)s1 | -0.865% [at 53.6 µM] (inactive) | – |
| O=C(Cc1nnc(-c2ccncc2)s1)Nc1ccc(F)c(C(F)(F)F)c1 | -13.6% [at 53.6 µM] (inactive) | – |
| Cc1cc(Nc2c(Nc3nnc(-c4ccncc4)s3)c(=O)c2=O)ccc1Cl | – | 22.4 µM (active) |
| O=C(Nc1ccc(-c2nc3ccccc3[nH]2)cc1)Nc1ccc2occc2c1 | -6.03% (inactive) | – |
| CCOC(=O)c1cccc(NC(=O)Nc2nnc(-c3ccncc3)s2)c1 | 10.3% (inactive) | – |
| O=C(Nc1ccc(-c2nc3ccccc3[nH]2)cc1)Nc1ccc2c(c1)OCCO2 | -0.67% (inactive) | – |
| O=c1c(Nc2ccc(Br)c(Br)c2)c(Nc2nnc(-c3ccncc3)s2)c1=O | – | 6.31 µM (active) |
| CCCCCCNC(=O)Nc1nnc(-c2ccncc2)s1 | 7.51% (inactive) | – |
| N#Cc1cc(NC(=O)Nc2nnc(-c3ccncc3)s2)ccc1F | – | 1.41 µM (active) |
| COc1ccc(NC(=O)Nc2ccc(-c3nc4ccccc4[nH]3)cc2)cc1OC | 10.2% (inactive) | – |
| O=C(Nc1ccc(Cl)c(Cl)c1)N1CCN(c2ccncc2)CC1 | 6% [at 53.6 µM] (inactive) | – |
| O=C(Nc1ccc(F)c(C(F)(F)F)c1)Nc1nc(-c2ccncc2)cs1 | -3.13% [at 53.6 µM] (inactive) | – |
| O=C(Nc1cc(F)cc(F)c1)Nc1nnc(-c2ccncc2)s1 | – | 15.8 µM (active) |
| O=C(Nc1ccc2ccccc2c1)Nc1nnc(-c2ccc(Cl)cc2)s1 | -10.2% (inactive) | – |
| O=C(Nc1ccc2ccccc2c1)Nc1nnc(-c2ccccc2F)s1 | -2.28% (inactive) | – |
| CN1CCN(c2nnc(NC(=O)Nc3ccc(Cl)c(Cl)c3)s2)CC1 | 8.47% (inactive) | – |
| O=C(Nc1ccc(Cl)c(Cl)c1)Nc1nnc(NC2CCNCC2)s1 | 80.4% (inactive) | – |
| O=C(Nc1ccc2ccccc2c1)Nc1nnc(-c2ccccc2)s1 | 4.37% (inactive) | – |
